About 8,600 (12%) of roughly 69,000 compounds showed an effect of 50% or more. The list comes from a sample in which strong results are over-represented; it also holds similar structures and randomly drawn compounds.

For the assay, the system named is Plasmodium berghei. The assay is described as follows: Screen against P. berghei liver stage (PbLuc), transformed with Luciferase, at 10uM. Format: functional, HepG2. The settings on record: tested at 10 uM.
With `Cc1ccccc1C(=O)NC(C)c1cnn(C)c1` (stereo not drawn), the INHIBITION is on record as 40.8%.
Take `CC(C)CSCCCNC(=O)C1CCC1`: the INHIBITION came out at 52.3%.
Regarding `CCOc1ccc(CN2CCC(c3ccn[nH]3)C2)cc1CO` (stereo not drawn), the INHIBITION was 43.85%.
With `COc1cc(C(=O)NC(C)(C)CN2CCN(C)CC2)c2ccccc2n1`, the INHIBITION is on record as 28.05%.
In the case of `CCC1CN(CC(=O)NC(C)C)CCO1` (stereo not drawn), the INHIBITION turned out to be -8.22%.
Turning to `O=C(CC[C@@H]1CCCN2CCCC[C@H]12)N1CCC(c2nnc[nH]2)CC1`, the INHIBITION is on record as -9.8%.
On to `CCn1ccnc1C1CCN(Cc2cccc(Cl)c2)CC1`, for which the INHIBITION came to 60.1%.
For the molecule `O=C(NC1CCS(=O)(=O)C1)N1CCN(c2cnccn2)CC1` (stereo not drawn), the INHIBITION was found to be 33%.
Regarding `CC(C)OCCCNC(=O)C1CC(=O)N(c2n[nH]c3cccc(F)c23)C1` (stereo not drawn), the INHIBITION turned out to be -10.9%.
With `COc1ccc(Cl)cc1CS(=O)(=O)Cc1noc(C)n1`, the INHIBITION was 34.7%.
On to `Cc1ccoc1C(=O)N1CC[C@H]2[C@@H]1CCC(=O)N2c1cccnc1`, for which the INHIBITION is given as -7.38%.
As to `COc1cc2nc(NCCN3CCNC3=O)cc(C)c2cc1OC`, the INHIBITION was -13.4%.
On to `CCc1cc(CN(C)Cc2nc(-c3sccc3C)oc2C)on1`, for which the INHIBITION is on record as 1.37%.
As for `CC(C)CC(=O)N1CC[C@@H]2[C@H](CC1)N(Cc1cccnc1)CCS2(=O)=O`, the INHIBITION came to 20.4%.
On to `Cc1cc(C)n(-c2cncc(N3CCN(C(=O)CN(C)C)CC3)n2)n1`, for which the INHIBITION came to 52.6%.
Regarding `Cc1cnc2n(c1=O)C(CC(=O)NCc1cccnc1)CS2` (stereo not drawn), the INHIBITION is on record as 40.9%.
The same measure for `CCCn1nccc1-c1nccnc1CC1CCN(C(C)=O)C1` (stereo not drawn): 7.19%; for `CCc1nc(C)c(CN2CCN(c3ncnc4scc(C)c34)CC2)[nH]1`: 30.5%; for `CN(Cc1ccc(Cl)s1)C(=O)Nc1ccc(N(C)C)nc1`: 58.8%.
As for `CCc1cccc(N2CCC(NC(=O)c3ccncc3)CC2)c1`, the INHIBITION is 23.5%.
Regarding `CC(C)c1nnc(NC(=O)CN2C(=O)c3ccccc3NC2C(C)C)s1` (stereo not drawn), the INHIBITION is listed as 19.4%.
Take `O=C(CSCC1CC1)N1CCCC2(CCC(=O)N(CC3CC3)C2)C1` (stereo not drawn): the INHIBITION is on record as 32.1%.
For the molecule `Cc1oc(-c2nc(C#N)c(NCC(C)C)o2)cc1S(=O)(=O)N1CCCC1`, the INHIBITION came out at 22.6%.
With `CCN1CCO[C@@H]2CN(S(=O)(=O)c3cccs3)CC[C@@H]2C1`, the INHIBITION is on record as 15.6%.
Regarding `O=C(NCc1nnc2ccccn12)N1CCOC(c2cccs2)C1` (stereo not drawn), the INHIBITION is on record as 63.5%.
For `Cc1cc(F)ccc1S(=O)(=O)N1C[C@@H](C)[C@@](C)(O)C1` the value was 52.5%.
The same measure for `Cc1cc(-c2cc(N)c(=O)n(CC(=O)N3CCCC(C)C3)n2)c(C)o1` (stereo not drawn): 22.35%.
On to `CCCOc1c(CNC2CCSC2)cccc1OC` (stereo not drawn), for which the INHIBITION turned out to be 4.87%.
Take `CC(C)(C)OC(=O)N1CCN(c2cccnc2)CC1C(=O)O` (stereo not drawn): the INHIBITION was 20.2%.
On to `O=C(NCc1cccs1)c1nc2c(o1)CN(CC1CC1)C2`, for which the INHIBITION is -31.4%.
`Cc1cc(SCC(N)=O)nc(-c2ccc(F)cc2)n1`: the INHIBITION was -6.18%.
For `CSCC(C)(O)CNc1cccc(F)c1C#N` (stereo not drawn) the value was 56.5%; for `O=C(C1CCCCC1)N1CCC2(CCCN2CC2CC2)CC1`, 50.7%; for `CCS(=O)(=O)N1CCCC2(COCCN(c3nncs3)C2)C1` (stereo not drawn), 28.2%.
Regarding `N[C@@H](Cc1ccccc1)c1nnc(S(=O)(=O)Cc2cccc(Cl)c2)o1`, the INHIBITION stood at -3.73%.
On to `c1ccc2oc(CN3CCCC3c3noc(C4CC4)n3)nc2c1` (stereo not drawn), for which the INHIBITION came to -87.5025%.
Take `CC1(C)[C@H](Cc2cc(CO)on2)C[C@@H]1NCc1ccc(CO)o1`: the INHIBITION amounted to 58.5%.
Take `OCCNc1nccc(-c2c[nH]nc2-c2ccncc2)n1`: the INHIBITION turned out to be 41.2%.
For `COc1ccc(CNC(=O)Cc2csc(C(C)=O)c2)cc1` the value was 33%.
As for `CS(=O)(=O)NC[C@]12COC[C@H]1CN(CCc1ccccc1)C2`, the INHIBITION amounted to 65.1%.
Turning to `CN(C)c1ccc(C(=O)NCc2cccnc2-n2cncn2)cc1F`, the INHIBITION was determined as 52.6%.
In the case of `Cc1cc(CN2CCN(C(=O)CCc3ccco3)CC2)on1`, the INHIBITION is listed as 14%.
The same measure for `Cc1n[nH]c(C)c1NC(=O)c1cccc(OCC(F)(F)F)n1`: -14.9%.
For `Cn1nc(Cn2ccnc2)c2c1CN(c1ncccn1)C2` the value was 3.88%; for `O=C(NCc1nccn1CCc1ccccc1)NCC1(O)CCC1`, -4.15%; for `Cc1nccn1-c1ccc(N2CCC(N[C@H](C)C(C)C)CC2)cc1`, 43%.
As to `CNC(=O)CN(C(=O)c1ccccc1)[C@H]1C[C@H]2CCOC[C@H]2C1`, the INHIBITION was 8.61%.
`O=C1CCN(C(=O)NCCc2c[nH]c3ccc(Cl)cc23)CCN1`: the INHIBITION is recorded as 1.56%.
Take `COCC(=O)N1CCC2(CC1)CNc1ccc(F)cc12`: the INHIBITION is given as 5.63%.
For `Clc1cncc(N2CCCC2c2nnc3n2CCCCC3)n1` (stereo not drawn) the value was -22.4%; for `CN(C)CC1(O)CCCN(C(=O)CCn2cc(Cl)cn2)C1` (stereo not drawn), -47%.
The same measure for `CNCC(=O)Nc1cccc(-c2cnc(NCCS(C)(=O)=O)nc2)c1`: 45.6%.
Regarding `CCN1C[C@H]2CCN(C(=O)Cc3cccc(OC)c3)CC[C@H]2S1(=O)=O`, the INHIBITION came to 52.4%.
The same measure for `COCC(=O)N1CCN(C(C)c2ncc(-c3ccccc3)o2)CC1` (stereo not drawn): 40.2%.
As to `Cc1cccc(CN2CCC3(CC(C(=O)NCC(C)C)=NO3)C2)c1` (stereo not drawn), the INHIBITION is 76.2%.
Take `COc1ccc(CNC(Cc2cccs2)c2nc(C)c(C)s2)cc1OC` (stereo not drawn): the INHIBITION was found to be 30.4%.
Consider `Cn1cc(CN2CCn3cnc(COCC4CC4)c3C2)cn1`, for which the INHIBITION is listed as 5.63%.
Regarding `O=C(NCC1(Sc2ccccc2)CC1)c1cc[nH]n1`, the INHIBITION is 5.15%.
As for `Cc1ccc([C@H]2CN(C(=O)CC3CCC3)C[C@@H]2N)o1`, the INHIBITION is given as -92.8%.
For `CNC(=O)C1Cn2ccnc2C2(CCN(Cc3ccncc3)CC2)O1` (stereo not drawn) the value was 36.9%; for `O[C@@H]1CN(Cc2ccc(F)c(F)c2)CC[C@H]1NCc1ccccn1`, 46.7%; for `O=C1CCNc2ncc(-c3ccccc3Cl)cc2CN1C1CC1`, 50.2%.
For the molecule `Cc1csc(NC(=O)CN2CCc3c(nc(C4CC4)n3C)C2)n1`, the INHIBITION stood at 67.4%.
For `Cc1nc(-n2nc(C3CC3)cc2NC(=O)C(C)C)[nH]c(=O)c1C` the value was 93.2%.
For the molecule `CCc1cc(=O)[nH]c(-c2ccc(NC(C)COC)nc2)n1` (stereo not drawn), the INHIBITION is -10.3%.
As to `Cc1ncc(CN(C)C(=O)Nc2cccc(N3CCOC3=O)c2)s1`, the INHIBITION is recorded as 28%.
Turning to `CC(C)(O)c1cn(C2CCN(C(=O)CCc3ccncc3)CC2)nn1`, the INHIBITION amounted to 23.9%.
With `CCCS(=O)(=O)NCc1cccnc1OCc1ccccc1`, the INHIBITION is on record as 50.4%.
For the molecule `CC(C)C(=O)N1CCCC2(CC(C(=O)NCc3cccnc3)=NO2)C1` (stereo not drawn), the INHIBITION is 8.67%.
For `Nc1nccnc1C1CN(C(=O)c2cnc(C3CC3)nc2)CCO1` (stereo not drawn) the value was 26.8%.
On to `O=C(Nc1ccnn1Cc1ccccc1Cl)C1CCS(=O)(=O)C1` (stereo not drawn), for which the INHIBITION is recorded as -4.12%.
The same measure for `Cn1cc(NC(=O)CNC(=O)N2CCN(c3ccc(F)cc3)CC2)cn1`: 9.55%.
The same measure for `COc1cc(OC)cc(C2SCC(=O)Nc3ccsc32)c1` (stereo not drawn): 3.68%; for `N[C@@H](Cc1ccccc1)c1nnc(S(=O)(=O)Cc2ccccc2)o1`: 53.8%; for `CS(=O)(=O)N1CCO[C@H]2[C@@H](Oc3ncccc3F)CC[C@@H]21`: 32.2%.
As for `COc1ccc(C2Nc3cc(Cl)ccc3C3=NCCN32)cc1CO` (stereo not drawn), the INHIBITION worked out at 46%.
As to `CC(C)NC(=O)N1CC[C@@H]2[C@@H]1CC(=O)N2Cc1cccnc1`, the INHIBITION is 6.27%.
For `CN(Cc1ccccn1)CC1CCCN1c1cccnn1` (stereo not drawn) the value was -8.11%.
With `CN(C)c1ncc(-c2ccc(C(N)=O)cc2)c(C2CNCCO2)n1` (stereo not drawn), the INHIBITION was -28.9%.
For `O=C1[C@@H]2C[C@H](O)CCN2C(=O)CN1CCSc1ccccn1` the value was -19.41%; for `Cc1cnn(CC2CCCN2C(=O)c2cccc(-n3ccc(C)n3)c2)c1` (stereo not drawn), -17%.
With `c1cnc2c(-c3nccn3C[C@@H]3CCCN4CCCC[C@H]34)cccc2c1`, the INHIBITION is 20.2%.
For the molecule `COc1cc(C)c2c(c1C)C[C@@H](C(C)C(=O)O)CC2` (stereo partly drawn), the INHIBITION is given as 10.1%.
In the case of `CS(=O)(=O)N1CCC(C(=O)NCCCn2cc(Cl)cn2)CC1`, the INHIBITION turned out to be 40.3%.
Consider `CN(C)CC1CN(C(=O)CCc2ccccc2)Cc2nccn2C1` (stereo not drawn), for which the INHIBITION is -41.8%.
Consider `CN1CCCN(CC(=O)N2CCc3[nH]c(-c4ccccc4)nc3C2)CC1`, for which the INHIBITION is recorded as 17.6%.
Turning to `CN(C)CCNC(=O)[C@H]1C[C@H]2CN(C(=O)NCc3ccccc3)C[C@@H]1O2`, the INHIBITION is reported as -0.27%.
Consider `Cc1cc(-n2cccn2)ccc1CN1CCOCC(CN(C)C)C1` (stereo not drawn), for which the INHIBITION was found to be 62.2%.
Regarding `Cc1ccnc(C2CCCN2C(=O)c2cnccn2)n1` (stereo not drawn), the INHIBITION was 3.91%.
Regarding `CCCC1(CO)CCCN(c2ncnc3c2c(C)nn3C)C1` (stereo not drawn), the INHIBITION worked out at 25.9%.
On to `CN(CCc1ccccc1)Cc1cnc(C2(C)CCCCO2)nc1` (stereo not drawn), for which the INHIBITION came out at 10.871%.
For `Cc1nc2c(N(C)Cc3ccnn3C)nc(N)nc2n1C` the value was 32.3%; for `Cc1nc(N2C[C@@H](CN3CCCN(C)CC3)[C@@H](CO)C2)c2sccc2n1`, 26.6%; for `Cc1cccc(N2CCc3ncc(CNc4ccccn4)n3CC2)n1`, -26.1%.
For the molecule `CSCc1cc(F)ccc1CNC(=O)N1CCC[C@@H]1CO`, the INHIBITION is reported as 31.9%.
Take `Cc1cc(F)ccc1CNCc1cccc(C(=O)N2CCCC2)c1`: the INHIBITION amounted to 7.67%.
Take `CC(=O)N1CCC(NC(=O)N(C)Cc2c(C)noc2C)CC1`: the INHIBITION worked out at -35.61%.
As for `CN(C)C(=O)COc1ccccc1CN1CCCC2(C1)CN(C)C(=O)O2` (stereo not drawn), the INHIBITION is given as 57.5%.
For `CS(=O)(=O)c1cc(C(=O)NS(=O)(=O)Cc2ccc(F)cc2)ccc1Cl` the value was 37.7%.
Consider `COc1ccc(C(N)=O)cc1NCc1ncc(-c2cccs2)o1`, for which the INHIBITION was determined as 69.7%.
Turning to `Cc1nn(C2CCS(=O)(=O)C2)c(C)c1CC(=O)NCc1ccccc1Cl` (stereo not drawn), the INHIBITION is -8.9%.
For the molecule `CCC(O)CN1CCN(C(=O)c2cc3ccccc3n2CC)CC1` (stereo not drawn), the INHIBITION came out at 1.75%.
Turning to `N#Cc1cccc(OCCN2CCC(C(=O)N3CCOCC3)CC2)c1`, the INHIBITION is 55.4%.
With `c1ccc2nc(CN3CCCC3c3noc(C4CC4)n3)ccc2c1` (stereo not drawn), the INHIBITION turned out to be 54.7%.
In the case of `COCCN(Cc1ccoc1)C(=O)c1ccccc1OC`, the INHIBITION was found to be 28.4%.
For `COCCCN1CCCC(c2nccn2CC2CCC2)C1` (stereo not drawn), the INHIBITION amounted to 42.8%.
In the case of `NC(=O)c1cc(C2CCCN(CCCOc3ccc(F)cc3)C2)n[nH]1` (stereo not drawn), the INHIBITION is 14.22%.
As for `COc1cccc(CN2C[C@H]3CC[C@H]2C3)c1OCCN1CCOCC1`, the INHIBITION is reported as -14.5%.

These data come from ChEMBL document CHEMBL4513216, “Probing the Open Global Health Chemical Diversity Library for Multistage-Active Starting Points for Next-Generation Antimalarials” (ACS Infect Dis, 2020).
